This is a sample that favours compounds with a hit; in the whole collection about 0.57% have one here.
PrP 5UTR inh: suppresses PrP 5' UTR mRNA reporter expression; cell-based PrP 5' UTR mRNA reporter, plate reader; AID 488862; inhibition, % (no concentration beside the values); 0.35% of 340,000 active; in the data active = inhibition above about 52%
TcdB inh: inhibitors of Clostridioides difficile toxin B glycohydrolase | TcdB glycohydrolase enzymatic assay, plate reader | inhibition, % at 9.99 µM | 0.24% of 350,000 active | AID 652162; in the data active = inhibition above about 10%
Mtb BioA inh: inhibitors of Mycobacterium tuberculosis BioA enzyme | 0.096% of 360,000 active | purified M. tuberculosis BioA enzyme, plate reader | AID 602481 | inhibition, % at 9.99 µM; in the data active = inhibition above about 40%
Y pestis TopoI: inhibitors of Yersinia pestis topoisomerase I; Y. pestis Topo-I cleavage product accumulation, plate reader; activity, % at 10 µM; 0.064% of 360,000 active; in the data active = activity above about 50%, passing the limit was not always enough
Hits are given with their value; – = inactive; · = not tested or not shown; ! = not active in a repeat.

SMILES	PrP 5UTR inh	TcdB inh	Mtb BioA inh	Y pestis TopoI
O=C(Cc1cccnc1)N[C@H]1CC[C@H](CCn2cc(Cc3ccccc3)nn2)O[C@@H]1CO	·	–	–	·
CCCNC(=O)C[C@H]1CC[C@@H]2[C@H](COc3ccc(NC(=O)c4ccc(Cl)cc4)cc3C(=O)N2C)O1	·	15.3	–	·
CCN(CC)c1ccc2nc3ccccc3[n+](CC)c2c1	–	·	–	130.6
Cc1cscc1-c1nc(NCC2CC2)nc2ccsc12	·	10.6	–	–
CC=Cc1ccc2n(c1=O)C[C@@H]1[C@@H](CO)[C@H](C(=O)NCC)N(CCC(F)(F)F)[C@H]21 (mixture of isomers)	·	–	–	·
c1ccc(OCCSc2nnc3sc4ccccc4n23)cc1	–	12.2	–	–
Cc1nn(-c2ccccc2)c(C)c1NC(=O)COC(=O)CCc1ccccc1	–	–	–	–
O=C(NNc1ccc(-c2csnn2)cc1)c1cc(Cl)cc(Cl)c1	·	17.8	–	–
COc1ccc(-c2ccc3c(c2)[C@H]2[C@H](CCN2C(=O)CN2CCOCC2)[C@@H](CO)N3)cc1	·	14.5	–	·
CNc1ccc2nc3ccccc3[n+](C)c2c1	–	–	–	–
CCCNC(=O)N1CC2(C1)CN(C(=O)c1ccncc1)[C@@H](CO)c1[nH]c3cc(OC)ccc3c12	·	–	·	·
COc1ccccc1CNC(=O)CCNC(=O)N1CC(=O)Nc2ccccc21	–	–	–	–
O=C(NNc1ccc(-c2csnn2)cc1)c1ccccc1C(F)(F)F	–	12.5	–	–
Oc1ccc(Nc2nc(Cl)nc(NCc3ccco3)n2)cc1	–	12.9	·	–
CCNC(=O)C[C@@H]1CC[C@H]2[C@H](COc3ccc(NC(C)=O)cc3C(=O)N2C)O1	·	10.5	–	·
COC(=O)Nc1ccc(S(=O)(=O)N2CCCC(C(=O)O)C2)cc1 (stereo unspecified)	–	–	·	–
CC(C)c1cn(CC[C@H]2CC[C@@H](NS(=O)(=O)c3ccccc3)[C@@H](CO)O2)nn1	·	–	–	·
CSc1cnnc2ccccc12	–	–	·	–
Cc1nn(CCOc2ccccc2)c(=O)n1-c1ccc(Cl)cc1	–	15.5	–	–
O=C1NC(=S)NC1=Cc1ccc(O)cc1	–	16.4	–	–
CCCCCCCNC(=O)C1(CC2CC(c3cccc(Br)c3)=NO2)CCN(C(=O)OC(C)(C)C)CC1 (stereo unspecified)	–	–	–	–
S=C(N/N=C/c1ccc2ncccc2c1)Nc1cccnc1	–	–	·	–
Cc1[nH]nc(-c2ccc(O)cc2O)c1Oc1ccccc1	–	10.6	–	–
COc1ccc(CCNc2nc(C)c(C(C)=O)s2)cc1OC	–	·	81.3	–
C[C@@H]1CN([C@@H](C)CO)S(=O)(=O)c2ccc(C#CCN(C)C)cc2O[C@@H]1CN(C)Cc1ccncc1	·	–	–	·
SMILES	PrP 5UTR inh	TcdB inh	Mtb BioA inh	Y pestis TopoI
CCCOC(=O)c1ccc(Oc2c(-c3ccc(O)cc3O)n[nH]c2C)cc1	–	·	–	–
CC(OC(=O)C1=COCCO1)C(=O)c1ccc(Br)cc1 (stereo unspecified)	–	13.8	–	–
CC1CCC/C(=C\c2ccc(O)cc2)C1=O (stereo unspecified)	–	36.5	–	–
Cc1ccc(C(=O)Nc2ncc3c(n2)CC(c2ccco2)CC3=O)cc1 (stereo unspecified)	–	·	·	–
Oc1ccc(-c2nccs2)cc1	–	21.5	–	–
COc1ccc2c3c(n(C)c2c1)[C@H](CO)N(C(=O)Nc1ccc(F)cc1)CC31CCN(S(=O)(=O)c2cn(C)cn2)CC1	·	–	·	·
CO[C@H]1CN(C)C(=O)c2ccc(NC(=O)Nc3ccccc3F)cc2OC[C@H](C)NC[C@@H]1C	·	–	–	·
COc1cc(-c2noc(C)c2C#Cc2ccccn2)cc(OC)c1OC	–	–	–	–
CCCCCCCNC(=O)C1(CC2CC(c3cccc(Br)c3)=NO2)CCN(C(=O)C2CCCC2)CC1 (stereo unspecified)	–	–	–	60.2
CN(C)CC1CC/C(=C\c2ccc(O)cc2)C1=O (stereo unspecified)	–	–	·	–
Oc1ccc(/C=N/NC(=S)Nc2cccnc2)cc1O	–	25.6	·	–
CC(=O)Nc1ccc(S(=O)(=O)N2CCCC(C(=O)O)C2)cc1 (stereo unspecified)	–	18.0	·	–
CC(C)C#Cc1ccc2c(c1)O[C@@H](CN(C)C(=O)c1cccnc1)[C@H](C)CN([C@@H](C)CO)S2(=O)=O	·	–	–	·
COc1ccccc1CNC(=O)CNC(=O)N1CC(=O)Nc2ccccc21	–	11.3	–	–
COc1cc(-c2noc(C)c2C#Cc2ccc(N)cc2)cc(OC)c1OC	65.0	–	–	–
CO[C@@H]1CN(C)C(=O)c2cc(NC(=O)CC(F)(F)F)ccc2OC[C@H](C)N(C(=O)C2CCOCC2)C[C@H]1C	·	–	·	·
C[C@H](CO)N1C[C@H](C)[C@@H](CN(C)C(=O)NC2CCCCC2)Oc2c(NS(=O)(=O)c3ccc(Cl)cc3)cccc2C1=O	·	–	–	·
CC(OC(=O)C1=COCCO1)C(=O)NC1CCCCC1 (stereo unspecified)	·	–	–	–
CSc1nc(-c2ccc(Cl)cc2Cl)[nH]c(=O)c1C#N	–	12.6	–	–
Cc1ccc(C(=O)CNc2cccc(Cl)c2)cc1	–	·	–	65.1
CCN(CC)c1ccc2nc3ccc(N)cc3[n+](-c3ccccc3)c2c1	–	–	–	534.2
O=C(Nc1ccc(-c2csnn2)cc1)C1CC1	–	–	·	–
O=C(C1CCC1)N1CC(=O)N2[C@H](CO)[C@@H](c3ccc(-c4ccccc4F)cc3)[C@@H]2C1	·	–	·	·
O=C(C[n+]1cc(-c2ccc(Cl)c(Cl)c2)n2c1CCC2)N1c2ccccc2Sc2ccccc21	–	·	·	–
Cc1nc2ccccc2nc1OCC(=O)Nc1ccc(F)cc1	–	12.3	·	–
SMILES	PrP 5UTR inh	TcdB inh	Mtb BioA inh	Y pestis TopoI
COc1cc2nncc(SC)c2cc1OC	–	10.9	–	–
COCC(=O)N1[C@@H]2c3ccc(-c4cccnc4)c(=O)n3C[C@@H]2[C@@H](CO)[C@@H]1C(=O)Nc1ccccc1	·	–	–	·
CC(C)(C)c1ccc(SCCc2ccccn2)cc1	–	–	·	–
CCS(=O)(=O)N1Cc2cc(C(=O)O)nc(-c3cccc(-c4ccc(C#N)cc4)c3)c2[C@@H]1CCO	·	–	·	·
COC(=O)C1C(=O)C=C(Nc2ccc(F)cc2F)CC1c1ccc(OC)cc1 (stereo unspecified)	–	–	–	–
O=C(NC1CCCCC1)N[C@H]1CC[C@H](CCNS(=O)(=O)c2ccc(F)cc2)O[C@@H]1CO	·	–	–	·
CCCN(C)C[C@H]1OCCCC[C@@H](C)Oc2ccc(NS(=O)(=O)c3c(C)noc3C)cc2C(=O)N([C@@H](C)CO)C[C@H]1C	·	–	·	·
COC(=O)c1ccc(C2C(Oc3ccc(OC)cc3)C(=O)N2CCc2ccc(F)cc2)cc1 (stereo unspecified)	–	·	·	66.9
Cc1cccc(NC(=O)C2CCCN(c3cnccn3)C2)c1 (stereo unspecified)	–	–	–	–
CNc1nc(C23CC4CC(CC(C4)C2)C3)cs1	–	11.8	·	–
CCn1cc(C(=O)NC2CC(C)(C)Cc3c2cnn3-c2cccc(F)c2)cn1 (stereo unspecified)	–	–	–	–
Fc1ccc(SCCc2ccccn2)cc1	–	–	–	50.1!
C[C@H](CO)N1C[C@H](C)[C@H](CN(C)Cc2cccc(C(F)(F)F)c2)Oc2ncc(-c3cc4ccccc4o3)cc2C1=O	·	–	–	·
CO[C@H]1CN(C)C(=O)c2cc(NC(=O)Nc3cccc(Cl)c3)ccc2OC[C@@H](C)N(C)C[C@@H]1C	·	·	–	·
COc1cccc(CC(=O)OCC(=O)Nc2c(C)nn(-c3ccccc3)c2C)c1	–	10.9	–	–

From PubChem BioAssay
